Activity calls are given as the source filed them.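 The calls were made as follows: active = compounds whose dose series gives a full or clear partial fitted curve of increased nuclear translocation; inconclusive = weak partial curve or effect only at the top dose; inactive = no dose-dependent translocation response.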
target: Glucocorticoid receptor (Homo sapiens) (UniProt P04150); test: GR-GFP Redistribution (AID 450); conditions: U2OS GR-GFP nuclear translocation, laser cytometry, 2 h; series mostly up to 20.6 µM
Potency is read from the fitted curve at half-maximal effect.

Glucocorticoid receptor (Homo sapiens), sequence (P04150 whole entry, looked up): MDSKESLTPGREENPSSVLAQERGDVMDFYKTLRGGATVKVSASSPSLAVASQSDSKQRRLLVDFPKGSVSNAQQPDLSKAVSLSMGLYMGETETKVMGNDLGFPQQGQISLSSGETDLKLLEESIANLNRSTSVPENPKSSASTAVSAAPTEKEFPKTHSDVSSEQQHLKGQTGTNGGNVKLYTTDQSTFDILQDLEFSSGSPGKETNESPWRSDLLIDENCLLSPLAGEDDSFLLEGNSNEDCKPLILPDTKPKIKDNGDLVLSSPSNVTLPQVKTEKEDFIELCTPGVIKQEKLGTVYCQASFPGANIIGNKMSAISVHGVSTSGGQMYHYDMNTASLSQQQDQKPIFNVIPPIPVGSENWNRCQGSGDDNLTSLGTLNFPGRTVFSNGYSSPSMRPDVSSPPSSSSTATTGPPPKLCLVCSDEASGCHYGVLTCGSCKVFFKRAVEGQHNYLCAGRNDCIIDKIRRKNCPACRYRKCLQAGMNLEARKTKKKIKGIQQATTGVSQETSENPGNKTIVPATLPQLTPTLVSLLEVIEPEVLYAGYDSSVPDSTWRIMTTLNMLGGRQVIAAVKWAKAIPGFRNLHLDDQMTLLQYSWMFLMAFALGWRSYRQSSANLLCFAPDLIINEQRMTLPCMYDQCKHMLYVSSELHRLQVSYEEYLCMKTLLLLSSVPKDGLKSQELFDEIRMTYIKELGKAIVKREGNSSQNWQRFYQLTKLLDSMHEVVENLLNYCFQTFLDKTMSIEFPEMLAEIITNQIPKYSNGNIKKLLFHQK

Potency, inactive:
O=C(Nc1ccccn1)c1ccc(=O)[nH]n1 > 20.6 µM, Cc1cccc(OCc2nc(C)cc(=O)[nH]2)c1 > 20.6 µM, O=C(C1CC1(c1ccccc1)c1ccccc1)N1CCOCC1 (stereo not given) > 20.6 µM, COc1ccc(/C(O)=C2\C(=O)C(=O)N(c3cc(C)on3)C2c2cccc(OC)c2OC)cc1C (stereo not given) > 20.6 µM, CCOC(=O)c1[nH]c2cc3c(cc2c1NC(=O)CN1CCc2ccccc2C1)OCO3 > 20.6 µM, CC(C)(C)OC(=O)N1CC=C2C(C#N)=C(N)C(C#N)(C#N)[C@H](c3cccnc3)[C@H]2C1 > 20.6 µM, O=C(NCCN1CCCCC1)c1ccc(=O)oc1 > 20.6 µM, CCOc1ccc(-c2nc(C#N)c(NCC(C)C)o2)cc1 > 20.6 µM, N#Cc1c2c(c(-c3ccccc3)[nH]c1=O)CCCC2 > 20.6 µM, O=C(Cc1ccccc1)Nc1cccc(-c2nnc(-c3ccco3)o2)c1 > 20.6 µM, CCOC(=O)CSc1nc(N)c(C#N)c(-c2ccc(OC)cc2)c1C#N > 20.6 µM, COc1cc2nc(-c3ccccc3)nc(N3CCCC3)c2cc1OC > 20.6 µM, CCOC(=O)C1=C(C)N=C2SC(C)C(=O)N2C1c1ccc(OC(C)=O)c(OC)c1 (stereo not given) > 20.6 µM, C(=N\n1cnnc1)/c1cccnc1 > 20.6 µM, N#CC1=C(N)N2C(=C(C#N)C1c1ccccc1)Sc1ccccc12 (stereo not given) > 20.6 µM
